From PubChem BioAssay
Values without a mark were called inactive. Active and inactive are the calls of the source.

test: PSAC antagonists in infected red cells, primary screen, cell-based, P. falciparum Indochina, OD700, 2 h (AID 1155);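 further: lysis reports solute entry through the parasite surface anion channel PSAC; channel blockers reduce lysis of infected cells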; settings: P. falciparum Indochina infected erythrocytes, osmotic lysis OD700; higher = more signal, called active from +8 up or from −8 down

SMILES | z-score
CC(C)C(=C=CC[C@H](O)c1ccc(OCCO)cc1)C[C@H](O)c1cc(Cl)cc(Cl)c1O | 3.7
C=C(COC)/C(=C/C[C@@H](OC(=O)c1ccncc1)c1ccc(OCCO)cc1)c1cnc2ccccc2c1 | 5.56
CC(C)CN1C(=O)[C@@]2(c3ccc([N+](=O)[O-])cc3)CC(=O)N(CC34CC5CC(CC(C5)C3)C4)[C@@H]2c2ccc(CO)cc21 | -0.377
C=C(CCCC)/C(=C/C[C@@H](OC(C)=O)c1ccc(CO)o1)c1cc(C(=O)OC)ccc1OC | 0.938
C=C(C(=O)CC[C@H](OC(=O)c1cccnc1)c1ccc(CO)o1)C(C)C | -0.115
CCOc1cc(C(O)C2C=CC3C(=O)N(C4CCCCC4)C(=O)C3N2Nc2ccc(OC)cc2)ccc1O (centres undefined) | 0.679
CN(C)CCCNC(=O)[C@@H]1c2ccccc2C(=O)N(CC23CC4CC(CC(C4)C2)C3)[C@H]1c1ccc(CO)cc1 | 0.964
NC(=O)N1C(=O)C2C(C1=O)C1C=C(CCCO)C2C(c2cccs2)N1Cc1cc2c(cc1Br)OCO2 (centres undefined) | 2.3
[N-]=[N+]=NCc1ccccc1[C@H]1OC(c2ccc(OCCCO)cc2)=N[C@@]1(CCS(=O)(=O)c1ccccc1)C(N)=O | 6.95
CC(C)(C)OC(=O)CC[C@]1(C(=O)O)N=C(c2ccc(OCCCO)cc2)O[C@H]1c1ccccc1 | 1.08
COc1ccc([Si](C)(C)[C@@H]2[C@@H](CCO)O[C@]3(C(=O)N(Cc4cccc(N5C(=O)c6cccc7cccc5c67)c4)c4ccccc43)[C@H]2C)cc1 | 3.66
COC1(C)CN(Cc2ccccc2Br)[C@H](/C=C/c2ccccc2)[C@H](Cc2ccccc2)O1 (some centres undefined) | 0.669
CN(C)C(=O)[C@@]1(Cc2ccccc2N=[N+]=[N-])COC(c2ccc(OCCCO)cc2)=N1 | 6.99
CC(C)N1CC=CC23O[C@@H]4C=CCCOC(=O)C4[C@H]2C(=O)N(CCO)[C@@H]3C1=O (some centres undefined) | 0.568
C=C[C@@H](C)[C@H](OC(=O)Nc1ccc(SC)cc1)c1ccc(OCCO)cc1 | 12 (active)
COC(=O)[C@@]1(Cc2ccc(OC)cc2)[C@H]2c3cc(C(=O)N(C)C)n(CCc4c[nH]c5ccc(O)cc45)c3C[C@H]2CN1C(=O)c1ccccc1 | 1.25
COc1cc2c(cc1OC)CN(C(=O)[C@H]1[C@@H]3C(=O)O[C@@H](c4ccccc4)[C@@H](c4ccccc4)N3[C@@H](c3ccc(OCCO)cc3)[C@]13C(=O)Nc1ccc(C#CCCO)cc13)CC2 | 1.8
COc1cc(CO)cc(I)c1O[C@H]1C=C(C(=O)NCCO)C[C@@H](N(CC2CCCCC2)C(=O)c2ccc(C(F)(F)F)cc2)[C@@H]1O | 0.447
COC(=O)[C@@]1(Cc2ccc(F)cc2)[C@H]2c3cc(C(=O)N4CCCC4)n(CCc4c[nH]c5ccc(OC)cc45)c3C[C@H]2CN1C(=O)c1ccccc1 | -0.165
COCC(=C=CC[C@H](O)c1ccc(OCCO)cc1)C[C@H](O)COCc1ccccc1 | 1.61
CC=CC(O)C1C=CC2C(=O)N(C)C(=O)C2N1N1CCCCC1 (centres undefined) | 1.18
[N-]=[N+]=NCc1ccccc1C[C@]1(C(=O)NCC(O)CO)N=C(c2ccc(OCCCO)cc2)O[C@H]1c1ccccc1CN=[N+]=[N-] (some centres undefined) | 2.49
NCCCCCCNC(=O)[C@H]1C[C@H]2C(=O)N[C@@H](Cc3ccccc3)C(=O)N2[C@H]1c1ccc(O)cc1 | -0.243
CCCCC(=C=CC[C@@H](O)c1ccc(OCCO)cc1)C[C@@H](O)COCc1ccccc1 | 1.73
O=C(O)[C@]1(Cc2ccccc2)N=C(c2ccc(OCCCO)cc2)O[C@@H]1c1ccccc1 | -0.125
CC(C)C(=C=CC[C@@H](O)c1ccccc1OCCO)C[C@@H](O)COCc1ccccc1 | 2.19
O=C1O[C@@H](c2ccccc2)[C@@H](c2ccccc2)N2[C@@H](c3ccc(O)cc3)[C@]3(C(=O)Nc4ccccc43)[C@@H](C(=O)Nc3nc4ccccc4s3)[C@H]12 | 2.29
O=C(N1CCCCC1)[C@@]1(Cc2ccccc2)COC(c2ccc(OCCCO)cc2)=N1 | 3.44
CO[C@H]1O[C@H](CO)[C@@H](OC(=O)Nc2ccc(C(F)(F)F)cc2)[C@H](OC(=O)Nc2ccc3c(c2)OCO3)[C@H]1OC(=O)Nc1ccc2c(c1)OCO2 | 0.993
